According to ChEMBL document CHEMBL3988442, “University of Dundee, Small-Polar-MMV Screening Library” (2021):
Out of some 48,000 compounds screened, about 13,000 (27%) showed an effect of 50% or more. This is one part of the list.

What follows are compounds tested on Wolbachia pipientis (assay: Anti-Wolbachia Cell-Based Screen). Conditions: 5 µM.
Format: functional
Parameters: scale not given: in the data most compounds retested in dose-response had high values

SMILES	Percent Effect
Cc1cc(CN2CCCC2c2noc(C)n2)no1 (configuration not stated)	-4.781%
O=C(c1cnc(C2CC2)s1)N1CCCC1Cn1cccn1 (configuration not stated)	124.9%
CCN(CC)c1ccc2ccc(C(=O)N(C)C)cn12	-16.77%
Cc1nc(C)n(CC2CCCN2c2ncnc3sc(C)c(C)c23)n1 (configuration not stated)	109.1%
Cc1ccc(N2CC[C@@H]3[C@@H]2CCN3C(=O)Cc2ccsc2)nn1.O=C(O)C(F)(F)F	97.7%
CN(C)CC1(O)CCN(C(=O)Cc2ccc3ccccc3c2)C1 (configuration not stated)	131.3%
Cn1cc(-c2ccnc(NCC3CC3)n2)cn1	-5.433%
CC(C)NC(=O)Nc1ccc(CNCc2ccc(OC(F)F)cc2)cc1	126.1%
Cc1nn(-c2ccccc2)cc1C(=O)N1CCCN2CCCC2C1 (configuration not stated)	6.19%
Cc1ccccc1C(C)NC(=O)Cc1c(C)nc2cc(=O)[nH]n2c1C (configuration not stated)	-0.7333%
Cc1csc(CNC(=O)NCC(O)c2ccccc2)n1 (configuration not stated)	14.77%
CS(=O)(=O)NC1CCN(C(=O)NCC2CCCO2)CC1 (configuration not stated)	-8.8%
OC(CN(Cc1ccccc1)Cc1cccnc1)c1ccco1 (configuration not stated)	-6.799%
CN(Cc1ccco1)C[C@H]1OC[C@@H]2CCN(Cc3cccnc3)C[C@@H]21.O=C(O)C(F)(F)F.O=C(O)C(F)(F)F.O=C(O)C(F)(F)F	7.341%
COCCN1C(=O)[C@H]2CC[C@@H]1CN(C(=O)COc1ccc(F)c(Cl)c1)C2	1.148%
Cc1ccc2cccc(Oc3nc(C)c(C(=O)O)s3)c2n1	111%
COc1ccc(N(c2ccc(OC)cc2)c2ccc(C(=O)O)s2)cc1	99.84%
CCOC(=O)c1cnn(-c2cc(C)ccn2)c1N	-12.86%
CN1CCN(Cc2cccnc2)C2(CCN(Cc3ccoc3)C2)C1=O.O=C(O)C(F)(F)F.O=C(O)C(F)(F)F.O=C(O)C(F)(F)F (configuration not stated)	-11.48%
CC(C)S(=O)(=O)N1C[C@@H](O)[C@H](N(C)Cc2ccc(F)cc2)C1	92.86%
COC(=O)c1ccc(N2CCN(CCS(C)(=O)=O)C(C)C2)cc1 (configuration not stated)	130.9%
CCOCC(O)CN1CCN(C(=O)c2ccccc2Cl)CC1 (configuration not stated)	-0.07038%
Cn1cc(-c2ccnc(NCC3CCN(Cc4ccccc4)C3)n2)cn1 (configuration not stated)	1.277%
COCC(=O)Nc1ccccc1-c1ccc(=O)n(C)n1	7.916%
COc1ccc(Oc2nccc3occc23)cc1CN1CCCC1	7.902%
Nc1cc(C(=O)N2CCCC3(C=Cc4ccccc4O3)CC2)ccn1 (configuration not stated)	-15.12%

SMILES	Percent Effect
CN(C)c1cc(C2CCCN(C(=O)c3ccc(=O)[nH]n3)C2)ccn1 (configuration not stated)	139.8%
Cc1noc(C)c1C(=O)N1CCCC1(C)C(=O)NC1CCCC1 (configuration not stated)	82.14%
Cn1c(CCNC(=O)Nc2cn[nH]c2)nc2ccc(F)cc21	-27.77%
O=C(c1ccccc1)N1CCC2(CC1)CC(Oc1ccccc1)CO2 (configuration not stated)	2.639%
c1ccc(-c2cnc(CNCC3CCCN3c3cccnn3)o2)cc1 (configuration not stated)	-6.959%
CCCc1nnsc1C(=O)NCC1CCN(c2ncccn2)CC1	3.898%
CC(=O)Nc1cc(CN(C)C)ccc1C	-5.311%
Cc1n[nH]c(C2CN(C(=O)c3ccc(=O)n(C)c3)CCO2)n1 (configuration not stated)	-1.43%
CCc1[nH]c2c(CNC(=O)C3CCC(=O)NC3)cc(C)cc2c1C (configuration not stated)	-3.367%
O=C(NCC(O)c1ccccc1C(F)(F)F)c1cccnc1 (configuration not stated)	-5.174%
CC(C)NC1CCc2c(ccc(=O)n2CCN(C)C)C1.O=C(O)C(F)(F)F.O=C(O)C(F)(F)F (configuration not stated)	8.884%
Cc1ncc(CN(C)C(=O)Nc2ccc(CN3CCOC3=O)cc2)s1	8.802%
COCCCSc1ccc(NCc2ccc(C)cn2)cc1	-7.055%
COCCn1cnnc1Cn1ccnc1-c1ccsc1	-0.8108%
CN1[C@@H](c2ccccc2)[C@@H](C(=O)NCc2ccccn2)C[C@@]1(C)C(=O)O	4.83%
CCNc1ncc(CN2C[C@@H](CN3CCC(CO)CC3)[C@@H](CO)C2)cn1	12.05%
CCc1csc(C2CCCN(C(=O)c3ccc(OC)nn3)C2)n1 (configuration not stated)	3.799%
Cc1ccc2c(c1)OCCCC2NCc1nccn1Cc1ccccc1 (configuration not stated)	-22%
CC(C)(O)CN1CCN(C(=O)C2CSc3ccccc3O2)CC1 (configuration not stated)	-0.7844%
CCOC(=O)c1n[nH]cc1CN1CCOC(Cc2ccc(F)cc2)C1 (configuration not stated)	-1.908%
Cc1noc(C2CCCCN2C(=O)C2CCN(C(C)C)CC2)n1 (configuration not stated)	-32.36%
CCCN(C(=O)CN1CCN(CC(C)O)CC1)C1=CCCCC1 (configuration not stated)	-2.912%
c1cncc(COCC2C[C@@H]3OCCN(Cc4cccnc4)[C@H]3C2)c1 (some centres not stated)	111.6%
COCCC(=O)N1CCC2(CCCN(Cc3cc(OC)ccc3F)C2)C1 (configuration not stated)	-0.03102%
c1cnn(Cc2nnc3n2CCCN(c2nccs2)C3)c1	-8.945%
O=C(NCc1ccco1)[C@@H]1CCO[C@@H]2CCN(c3ccncn3)C[C@H]21.O=C(O)C(F)(F)F	-22.24%
